Shown are actives, neighbours in structure and some others; about 4.7% of the full set was active somewhere.
D1 antag = antagonists of human D1 dopamine receptor; 3.2% of 360,000 active; activity change, negative = inhibition, % at 10 µM; HEK293 TREx D1 cells, calcium flux, dopamine EC80; active compounds read low; in the data active = activity change below about -30%
Target sequence (P21728 whole entry, looked up): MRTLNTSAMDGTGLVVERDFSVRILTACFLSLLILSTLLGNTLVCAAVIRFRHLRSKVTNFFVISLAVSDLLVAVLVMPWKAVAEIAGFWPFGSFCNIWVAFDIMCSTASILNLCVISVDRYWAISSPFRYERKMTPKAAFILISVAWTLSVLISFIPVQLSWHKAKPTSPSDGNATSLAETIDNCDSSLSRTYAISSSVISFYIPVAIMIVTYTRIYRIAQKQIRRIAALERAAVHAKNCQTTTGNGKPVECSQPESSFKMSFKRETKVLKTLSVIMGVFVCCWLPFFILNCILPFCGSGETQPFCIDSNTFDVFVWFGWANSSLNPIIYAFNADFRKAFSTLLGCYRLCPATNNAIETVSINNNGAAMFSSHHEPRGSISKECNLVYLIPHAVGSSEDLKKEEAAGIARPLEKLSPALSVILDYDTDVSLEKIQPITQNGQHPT
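After overnight tetracycline induction at 30 C, force-coupled D1 HEK293 cells took up a no-wash calcium dye at room temperature. Compounds were added and monitored 180 s, and the response to EC80 dopamine was then recorded.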
TRHR agonist = agonists of human TRH receptor; P34981; TRHR cells, calcium flux fluo-8, FDSS agonist mode; activation, % at 2 µM; 0.18% of 360,000 active; AID 493084
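TRHR-expressing cells, plated overnight in medium with 10% serum, were loaded with fluo-8 calcium dye at room temperature. After a 10 s baseline, library compound was pin-added and calcium release was recorded kinetically (ex 480/em 530) as agonist response.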
D1 PAM = human D1 dopamine receptor positive modulation; potentiation, % at 10 µM; P21728; 0.036% of 360,000 active; HEK293 TREx D1 cells, calcium flux, dopamine EC20 potentiation; AID 504651; in the data active = potentiation above about 30%
TRHR PAM = TRH receptor (human) allosteric enhancement; TRHR cells, fluo-8 calcium fluorescence, EC20 TRH enhancement; AID 493056; 0.66% of 360,000 active; enhancement, % at 2 µM; in the data active = enhancement above about 30%
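Enhancer read-out: after compound pinning and an initial kinetic agonist-mode read, an EC20 of TRH (10 nM final) was injected and fluo-8 calcium signal (Ex 480/Em 530) followed at 1 s/cycle for 100 cycles in TRHR-expressing cells.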
D1 ag = human D1 receptor agonism | HEK293 T-REx D1 cells, calcium flux, agonist mode | activation, % at 2 µM | 1% of 360,000 active | AID 504660
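Agonism was scored from calcium flux recorded over 180 s (1 read/s) after pintool compound addition, following a 10-cycle baseline. Cells were inducible force-coupled HEK293 TREx D1, plated overnight at 30 C and loaded with no-wash calcium dye.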
Large screens that a line does not name were inactive; ! = not active in a repeat. Rule as the data show it, unless noted: active = activation above about 30%; inactive = the rest.

CCOC(=O)c1scc(-c2ccc(C)cc2)c1S(=O)(=O)N1CCN(c2ccccc2)CC1	none
Cc1cc2oc(C(=O)N(Cc3ccc(N(C)C)cc3)CC3CCCO3)c(C)c2cc1Cl (stereo not drawn)	none
O=C1C2C(c3ccccc3)=NN(c3ccccc3)C2C(=O)N1c1ccccc1 (stereo not drawn)	none
Cc1ccc2c(CNC3CCCC3)c(C(=O)O)n(Cc3ccc(F)cc3)c2c1	none
CCOC(=O)c1ccc(NC(=O)Cn2nc(C)c3ccccc3c2=O)cc1	D1 PAM 40, TRHR PAM 30
C/C(CC(=O)NC1CCCC1)=N\NC(=O)c1ccc([N+](=O)[O-])c(Cl)c1	TRHR PAM 38
Cc1nnc2c3ccccc3nc(Nc3ccc(F)cc3Cl)n12	none
COc1ccc2c(c1OC)CN1CCc3cc4c(cc3[C@@H]1[C@@H]2O)OCO4	D1 antag -66.1
CCOC(=O)c1sc2nc(CC(=O)OC)nc(N(C)CCc3ccccn3)c2c1C	D1 antag -30
O=C(O)CCN(CCC(=O)O)S(=O)(=O)c1ccccc1	none
Cc1ccc(S(=O)(=O)N2CCC(c3ccncc3)CC2)c(C)c1	D1 antag -33.5
O=C(O/N=C/c1ccc2c(c1)OCO2)c1ccc([N+](=O)[O-])cc1	none
COc1ccccc1C(=O)c1c(N)c(-c2nc(-c3ccccc3)cs2)c2ccccn12	none
O=C(CCCN1CC=C(n2c(=O)[nH]c3ccccc32)CC1)c1ccc(F)cc1	D1 antag -70.8
CNC(=S)N(CCc1c(C)[nH]c2ccc(F)cc12)Cc1ccco1	none
Cc1cc(=O)n2nc(N(C)CC(=O)NCc3ccccc3C)sc2n1	none
CCOc1ccccc1NC(=O)Cn1c(=O)nc(-c2ccccc2F)c2cc(Cl)ccc21	D1 antag -43.0
Cc1c(C(=O)NCC2CCCO2)oc2ccccc12 (stereo not drawn)	D1 antag -31.3 (no result: D1 PAM)
CCCCCc1cc(=O)oc2c(C(CCN3CCCC3)c3cc(OC)c(OC)c(OC)c3)c(OC)cc(OC)c12 (stereo not drawn)	D1 antag -34, D1 ag 37
CC(C)(C)c1ccc(OCCC(=O)OCC(=O)NC2CCCCC2)cc1	D1 antag -44
O=C(NC(=S)NCCC1=CCCCC1)c1cncc(Br)c1	D1 antag -32
Cc1ccc(S(=O)(=O)NC(=O)Nc2cccc([N+](=O)[O-])c2)cc1	none
Cc1ccc(Nc2nc(NCc3ccco3)c3ccccc3n2)cc1	D1 antag -66, D1 ag 47
COc1ccc(-c2noc(CCC(=O)N(C)c3cc(Cl)ccc3OC)n2)cc1	none
COc1cc(C(=O)Oc2ccccc2)ccc1OCc1c(C)noc1C	D1 antag -37
CCOc1ccccc1C(=O)NC1CC2CCCC(C1)N2Cc1ccc(C)cc1 (stereo not drawn)	D1 antag -50.8
COCCN1C(=O)c2[nH]nc(-c3ccccc3O)c2C1c1ccc(Cl)c(Cl)c1 (stereo not drawn)	none
NC(=O)c1ccccc1NC(=O)Nc1cccc(Cl)c1	D1 antag -42
CSc1cccc(NC(=O)Nc2ccc(Cl)cc2)c1	D1 antag -33
CC(C)c1cc(N2CCN(C(=O)c3ccco3)CC2)n2c(nc3ccccc32)c1C#N	D1 antag -33.4
Cc1nn(CCCC(=O)NCCc2ccc(Cl)cc2)c(=O)c2nn(-c3ccccc3)c(C)c12	D1 antag -32.8!
Cn1c(CN2CCN(C(=O)c3ccccc3Cl)CC2)nc2cc([N+](=O)[O-])ccc21	D1 antag -77.0
COc1ccccc1N1CCN(CC(O)COCCOc2ccc(Br)cc2)CC1 (stereo not drawn)	D1 antag -63
Cc1cccc(C(=O)N/N=C/c2ccncc2)c1	D1 antag -37.3
COc1ccc(CN2C(=O)N(c3ccc(OC)cc3)C(=O)C2CC(=O)Nc2ccccc2)cc1 (stereo not drawn)	none
Cc1nnc(SCc2ccc(F)cc2)s1	none
CCC1=NN2C(=N)/C(=C/c3c(C)nn(-c4ccccc4)c3Cl)C(=O)N=C2S1	none
CCN(c1ccccc1)S(=O)(=O)c1ccc(C(=O)N(CCCN(C)C)c2nc3cc4c(cc3s2)OCO4)cc1	D1 ag 42
Cc1nn(C)c(Cl)c1CN1CCCC(CO)(Cc2cccc(Cl)c2)C1 (stereo not drawn)	D1 antag -33
O=C(CSc1nc2ccc(NC(=O)C3CCCCC3)cc2s1)NCC1CCCO1 (stereo not drawn)	none
CCOC(=O)Cn1c(=O)n(CC2CCCO2)c2nc(-c3ccc(C(C)C)cc3)nc(C(N)=O)c21 (stereo not drawn)	none
O=C(Nc1ccc2c(c1)OCCO2)N1CCN(c2ccc(F)cc2)CC1	none
COCCCc1cc(F)c(S(=O)(=O)N2CCN(S(=O)(=O)c3ccc4c(c3)OCCO4)CC2)cc1F	none
O=C(NCc1ccc(Cl)cc1)C(=O)NCC(c1ccco1)S(=O)(=O)c1cccs1 (stereo not drawn)	none (no result: D1 antag)
COc1ccc(CCNC(=O)c2ccc3c(c2)N(Cc2c(F)cccc2Cl)C(=O)CS3)cc1OC	none
CC(C)(C)OC(=O)n1c2ccsc2c2cnn(Cc3ccccc3F)c(=O)c21	none
COc1ccccc1N1CCN(Cc2ccco2)CC1	none
O=C(CSc1nc2cc(C(=O)NC3CCCC3)ccc2c(=O)n1CC1CCCO1)c1ccc(F)cc1 (stereo not drawn)	none
O=C(CSc1nnc(CNC(=O)c2ccc(F)cc2)o1)c1ccccc1	D1 antag -31
Cn1c(=O)oc2cc(S(=O)(=O)Nc3ccccc3O)ccc21	D1 antag -40!
O=[N+]([O-])c1ccc(/C=N/NC(=S)Nc2ccccc2F)o1	D1 antag -53.1
NS(=O)(=O)c1ccc(CCNC(=O)CNCCc2ccc(C(F)(F)F)cc2)cc1	none
COc1ccc(NC(=O)C2=C(C)Nc3nc(SCc4ccccc4C)nn3C2c2cc(OC)c(O)c(OC)c2)cc1 (stereo not drawn)	none
COc1ccccc1CNC(=O)CCC1N=C2c3ccccc3N=C(SCC(N)=O)N2C1=O (stereo not drawn)	D1 antag -37
Cc1c(CN2CCN(CC(C)(C)C)C(CCO)C2)[nH]c2ccccc12 (stereo not drawn)	none
CCc1ccccc1N(CC(=O)OC)S(C)(=O)=O	none
COC(=O)/C=C1/N/C(=N\c2nc(C)cc(C)n2)N(c2ccccc2)C1=O	none
Cc1nc2n(c(=O)c1CCN1CCC(c3noc4cc(F)ccc34)CC1)CCCC2	D1 antag -75 (no result: D1 PAM, D1 ag)
COc1cc(NC(=O)Cn2nnnc2-c2ccccc2F)cc(OC)c1OC	none
COc1ccc(NC(=O)CN2C(=O)COc3ccc(S(=O)(=O)NC4CCCC4)cc32)cc1OC	none
Cc1ccc2c(c1)C1CN(C)CCC1N2C(=O)c1cccc(S(=O)(=O)N2CC(C)CC(C)C2)c1 (stereo not drawn)	none
O=C(CCC(=O)N1CCOc2ccc(Cl)cc21)NCCCN1CCN(c2ccccc2F)CC1	D1 antag -42.0
COc1ccc(/C=C(/NC(=O)c2ccco2)C(=O)N2CCCCC2)cc1	none
CCOC(=O)Nc1sc(C)nc1-c1ccccc1	D1 antag -49
CSc1ccc(Nc2nn(-c3ccc(OC(F)(F)F)cc3)nc2C(C)=O)cc1	none
